# Data as given in PubChem BioAssay (Tox21).
# Inconclusive results are not listed. Where a call stands in place of a potency, no number is given. The source made the active and inactive calls. Calls follow the shape of the dose curve; as a rule, active = well fitted activation curve with a large enough effect in the repeat runs; inconclusive = weak or mixed curves; inactive = no such curve, though single readings can be large or run the other way.
# Target: Nuclear receptor subfamily 1 group I member 3 (Homo sapiens) (UniProt Q14994)
# Test: qHTS assay to identify small molecule agonists of the constitutive androstane receptor (CAR) signaling pathway (AID 1224839); also: nearly all actives have a fitted effect of over 15% in size;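 as to activation: HepG2 cells stably carrying human CAR and a CYP2B6 luciferase reporter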
# Conditions: HepG2 hCAR CYP2B6-luciferase, agonist mode, 24 h; series mostly up to 92.4 µM
# From the text: National Center for Advancing Translational Sciences [NCATS] NIH Chemical Genomics Center [NCGC] U.S. Environmental Protection Agency [EPA] National Institutes of Environmental Health Sciences [NIEHS] National Toxicology Program [NTP] Assay overview: The constitutive androstane receptor (CAR) is a nuclear receptor which regulates multiple drug metabolizing enzymes (DMEs) and transporters. Activating CAR will generally increase the transcription and subsequent translation of CYP2B6 and CYP3A4. These two DMEs represent about 50% of the drug metabolizing potential in the body. […] Recently, there have also been studies performed indicating CARs role in energy metabolism and cancer therapy. Therefore, inducing CARs activity could have a potential effect on diabetes and cancer. Identifying environmental toxins and compounds which modulate CAR, through the use of the Tox21 10K compound collection, will be an important step in determining the toxicity and potential therapeutic effects these factors will have on the human body.
# Assay Protocol Summary: A double-stable (hCAR and CYP2B6-2.2kb) transfected cell line, derived from human hepatoma (HepG2) cells, was utilized for the duration of the quantitative high-throughput screens. The HepG2-CYP2B6-hCAR cells suspended in DMEM culture medium supplemented with 10% FBS, 5 ug/mL blasticidin, 0.5 mg/mL geneticin, 100 U/mL penicillin and 100 ug/mL streptomycin were dispensed at 2500 cells/4 uL/well in 1536-well white solid bottom plates using a Multidrop Combi. After the assay plates were incubated at 37 C/5% CO2 for 4 hrs, 23 nL of compounds at 15 concentrations (from 5-48 columns) or positive control (from 1 to 4 columns) were transferred to the assay plates using a Pintool station. One uL of PK11195, was added using a Flying Reagent Dispenser to generate a final concentration of 0.75 uM PK11195 inside each well. After a 24 hr incubation period at 37 C/5% CO2, four uL of ONE-Glo reagent was added into the assay plates using a Flying Reagent Dispenser. After a 30 min incubation period at room temperature, the luminescence intensity in the assay plates was measured using a ViewLux plate reader.
# Potency is read from the fitted curve at half-maximal effect.
# Sequence of Nuclear receptor subfamily 1 group I member 3 (Homo sapiens) (Q14994 whole entry, looked up): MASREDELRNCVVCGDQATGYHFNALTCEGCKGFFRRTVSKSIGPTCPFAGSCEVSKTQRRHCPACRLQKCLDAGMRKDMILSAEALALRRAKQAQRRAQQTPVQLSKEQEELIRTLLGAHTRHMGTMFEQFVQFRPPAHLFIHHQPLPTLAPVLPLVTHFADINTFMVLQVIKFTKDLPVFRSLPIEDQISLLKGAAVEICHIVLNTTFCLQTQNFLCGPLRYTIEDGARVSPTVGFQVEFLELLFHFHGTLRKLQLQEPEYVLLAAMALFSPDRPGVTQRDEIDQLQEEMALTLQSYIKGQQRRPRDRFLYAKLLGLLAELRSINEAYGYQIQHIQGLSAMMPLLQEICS
SMILES,Potency,activation
COc1nccnc1NS(=O)(=O)c1ccc(N)cc1,inactive,
C[C@@H]1O[C@@H](O[C@@H]2[C@@H](O)[C@H](OCCc3ccc(O)c(O)c3)O[C@H](CO[C@@H]3O[C@H](CO)[C@@H](O)[C@H](O)[C@H]3O)[C@H]2OC(=O)/C=C/c2ccc(O)c(O)c2)[C@H](O)[C@H](O)[C@H]1O,inactive,
COCCOCCOCCOCCO,inactive,
CNC(=O)[C@H]1O[C@@H](n2cnc3c(NCc4cc(Cl)ccc4OCc4cc(C)no4)ncnc32)[C@H](O)[C@@H]1N,inactive,
O=C(O)c1cc(Cl)cc([N+](=O)[O-])c1Cl,inactive,
CCOC(=O)[C@H](CCc1ccccc1)N[C@@H](C)C(=O)N1C(=O)N(C)C[C@H]1C(=O)O,inactive,
C=COCCOCCOCCOC=C,inactive,
C=C(C)C(=O)OCCOP(=O)(O)OCCOC(=O)C(=C)C,inactive,
O=C1c2ccccc2C(=O)N1CCl,inactive,
NS(=O)(=O)c1ccc(NC(=O)CCC(=O)O)cc1,inactive,
CCCCCCCCC1CCC(=O)O1 (stereo not given),30.6 µM (active),
CCCCNC1CC(C)(C)NC(C)(C)C1,inactive,
CCOC(=O)c1ncn2c1CN(C)C(=O)c1cc(F)ccc1-2,inactive,
CN=C(NC#N)Nc1ccc(C2=NNC(=O)CC2C)cc1 (stereo not given),inactive,
C=CC(OCC)OCC,inactive,
CC(C)CCCC(C)(C)O,inactive,
CN1CCN(CC(=O)N2c3ccccc3C(=O)Nc3cccnc32)CC1,,-1% [at 8.39 µM] (inactive)
COP(=O)(OC)OC(c1ccc(Cl)cc1)P(=O)(OC)OC (stereo not given),inactive,
COc1ccc2c(c1)C(=O)N(CCc1ccc(S(=O)(=O)NC(=O)NC3CCCCC3)cc1)C(=O)C2(C)C,inactive,
O=C(O)CCSSCCC(=O)O,inactive,

SMILES,Potency,activation
O=S(=O)(O)c1cc(O)c2ccc(Nc3ccccc3)cc2c1,inactive,
Cc1ccc(S(=O)(=O)O)c(C)c1,inactive,
CCC(CC)CO,inactive,
O=P(O)(O)OP(=O)(O)O,inactive,
CCCCCCCCOS(=O)(=O)O,inactive,
CC(S)C(=O)NCC(=O)O (stereo not given),inactive,
COc1cc2c(cc1OC)C(=O)CC2,inactive,
CCc1ccc(C=O)cc1,inactive,
CCN(C)C(=O)Oc1cccc([C@H](C)N(C)C)c1,inactive,
CCNC(=O)C1CC(C)CCC1C(C)C (stereo not given),inactive,
BrCCCCCBr,inactive,
O=C1c2ccccc2C(=O)c2cc(S(=O)(=O)O)ccc21,inactive,
CCCCN,inactive,
COc1cc2c(cc1OC)[C@@H]1CC(=O)[C@@H](CC(C)C)CN1CC2,inactive,
COC(=O)CCCCCCCC(=O)OC,inactive,
CCCOC(=O)C(C)O (stereo not given),inactive,
CC1=CCC(C(C)C)=CC1,inactive,
O=C1O[C@@H]2[C@@H](O)[C@H](O)O[C@@H]2[C@H]1O,inactive,
CC(=O)N[C@@H](CCC(=O)O)C(=O)O,inactive,
CC(=O)c1sc(C)nc1C,inactive,
